{"source": "ChEMBL document CHEMBL5606460", "about": "“ASAP - DENV-2 NS2B-NS3 protease fluorescence single point” (2024)", "target": "Genome polyprotein (dengue virus type 2) (UniProt P29990)", "key": {"[1]": {"conditions": "Thailand/16681/1984, Concentration 25.0 uM, Number of replicates 1.0"}}, "note": "The whole screen tested about 2,000 compounds, of which about 110 (5.5%) showed an effect of 50% or more. The entries come from a sample that favours strong results as a whole.", "data": [{"compound": "N#Cc1cccc(-c2nc3c(C(=O)Nc4cccnc4)cc(Cl)cc3[nH]2)c1", "values": [{"measurement": "inhibition", "setting": "Thailand/16681/1984, Concentration 99.5 uM, Number of replicates 2.0, Standard deviation 0.04165727071859149 %", "value": 7.45, "unit": "%"}, {"measurement": "inhibition", "setting": "Thailand/16681/1984, Concentration 295.6 uM, Number of replicates 2.0, Standard deviation 4.418006643102565 %", "value": 20.3, "unit": "%"}]}, {"compound": "N#Cc1cccc(-c2nc3c(C(=O)NCc4cccnc4)cc(Cl)cc3[nH]2)c1", "values": [{"measurement": "inhibition", "setting": "Thailand/16681/1984, Concentration 99.5 uM, Number of replicates 2.0, Standard deviation 2.321247122631555 %", "value": 6.57, "unit": "%"}, {"measurement": "inhibition", "setting": "Thailand/16681/1984, Concentration 295.6 uM, Number of replicates 2.0, Standard deviation 6.98688470817418 %", "value": 38.2, "unit": "%"}]}, {"compound": "O=C(Nc1ccc2c(c1)CNC2)c1cc(Cl)cc2[nH]c(-c3cc(C4CC4)[nH]n3)nc12", "values": [{"measurement": "inhibition", "setting": "Thailand/16681/1984, Concentration 99.5 uM, Number of replicates 2.0, Standard deviation 0.13306805316732315 %", "value": 94.6, "unit": "%"}, {"measurement": "inhibition", "setting": "Thailand/16681/1984, Concentration 295.6 uM, Number of replicates 2.0, Standard deviation 0.23606011523727233 %", "value": 88.6, "unit": "%"}]}, {"compound": "CCn1ncc(-c2ccccc2C(=O)Nc2cnn(C)c2)c1F", "values": [{"measurement": "inhibition", "setting": "Thailand/16681/1984, Concentration 49.5 uM, Number of replicates 2.0, Standard deviation 1.7362397615810676 %", "value": -3.37, "unit": "%"}, {"measurement": "inhibition", "setting": "Thailand/16681/1984, Concentration 99.01 uM, Number of replicates 2.0, Standard deviation 3.5632406540879202 %", "value": -3.71, "unit": "%"}, {"measurement": "inhibition", "setting": "Thailand/16681/1984, Concentration 198.0 uM, Number of replicates 2.0, Standard deviation 2.004108271976906 %", "value": -1.89, "unit": "%"}]}, {"compound": "COc1c(Cl)cccc1NC(=O)C1CCN(c2ccc(C=O)cc2)CC1", "values": [{"measurement": "inhibition", "setting": "[1]", "value": 13.9, "unit": "%"}]}, {"compound": "C[C@H]1CCC[C@H](C)N1CCNC(=O)C1CCN(c2ccc(C=O)cc2)CC1", "values": [{"measurement": "inhibition", "setting": "[1]", "value": 12.4, "unit": "%"}]}, {"compound": "CNC(=O)c1cn(C[C@H]2CCCN2C(=O)c2cccc3ncsc23)nn1", "values": [{"measurement": "inhibition", "setting": "Thailand/16681/1984, Concentration 49.5 uM, Number of replicates 2.0, Standard deviation 0.1358580059513503 %", "value": 0.293, "unit": "%"}, {"measurement": "inhibition", "setting": "Thailand/16681/1984, Concentration 99.01 uM, Number of replicates 2.0, Standard deviation 0.18464096005398162 %", "value": 0.707, "unit": "%"}, {"measurement": "inhibition", "setting": "Thailand/16681/1984, Concentration 198.0 uM, Number of replicates 2.0, Standard deviation 0.18359188284769695 %", "value": 0.879, "unit": "%"}]}, {"compound": "O=Cc1ccc(N2CCC(C(=O)NCc3ccc(Br)s3)CC2)cc1", "values": [{"measurement": "inhibition", "setting": "[1]", "value": 12.4, "unit": "%"}]}, {"compound": "Cn1ncc2c(C(=O)Nc3ccc4c(c3)CNC4)cc(-c3cccnc3)nc21", "values": [{"measurement": "inhibition", "setting": "Thailand/16681/1984, Concentration 99.5 uM, Number of replicates 2.0, Standard deviation 0.6966055883154065 %", "value": -0.716, "unit": "%"}, {"measurement": "inhibition", "setting": "Thailand/16681/1984, Concentration 295.6 uM, Number of replicates 2.0, Standard deviation 0.8690208118243027 %", "value": 16.8, "unit": "%"}]}, {"compound": "N#Cc1cccc(-c2nc3c(C(=O)NCc4ccccn4)cc(Cl)cc3[nH]2)c1", "values": [{"measurement": "inhibition", "setting": "Thailand/16681/1984, Concentration 99.5 uM, Number of replicates 2.0, Standard deviation 0.024300186977441064 %", "value": -1.93, "unit": "%"}, {"measurement": "inhibition", "setting": "Thailand/16681/1984, Concentration 295.6 uM, Number of replicates 2.0, Standard deviation 0.2349015826654049 %", "value": 5.47, "unit": "%"}]}, {"compound": "O=C(Nc1ccc2c(c1)CNC2)c1cc(Cl)cc(C(F)(F)F)n1", "values": [{"measurement": "inhibition", "setting": "Thailand/16681/1984, Concentration 99.5 uM, Number of replicates 2.0, Standard deviation 0.07984298981903766 %", "value": 98, "unit": "%"}, {"measurement": "inhibition", "setting": "Thailand/16681/1984, Concentration 295.6 uM, Number of replicates 2.0, Standard deviation 0.03008678069059277 %", "value": 99.8, "unit": "%"}]}, {"compound": "N#Cc1cccc(NC(=O)c2cccc(OCc3c(Cl)cccc3Cl)c2)c1", "values": [{"measurement": "inhibition", "setting": "Thailand/16681/1984, Concentration 49.5 uM, Number of replicates 2.0, Standard deviation 0.9750482899240065 %", "value": 1.9, "unit": "%"}, {"measurement": "inhibition", "setting": "Thailand/16681/1984, Concentration 99.01 uM, Number of replicates 2.0, Standard deviation 10.511808397875392 %", "value": 16.1, "unit": "%"}, {"measurement": "inhibition", "setting": "Thailand/16681/1984, Concentration 198.0 uM, Number of replicates 2.0, Standard deviation 5.918696266313343 %", "value": 7, "unit": "%"}]}, {"compound": "Cc1cnccc1NC(=O)c1cccc(C(F)(F)F)n1", "values": [{"measurement": "inhibition", "setting": "Thailand/16681/1984, Concentration 49.5 uM, Number of replicates 2.0, Standard deviation 0.6191824281934856 %", "value": 0.024, "unit": "%"}, {"measurement": "inhibition", "setting": "Thailand/16681/1984, Concentration 99.01 uM, Number of replicates 2.0, Standard deviation 1.7542746720133946 %", "value": -0.908, "unit": "%"}, {"measurement": "inhibition", "setting": "Thailand/16681/1984, Concentration 198.0 uM, Number of replicates 2.0, Standard deviation 1.379232208237382 %", "value": -0.988, "unit": "%"}]}, {"compound": "N#Cc1cccc(-c2nc3c(C(=O)Nc4ccc5c(c4)CNC5)cc(Cl)cc3[nH]2)c1", "values": [{"measurement": "inhibition", "setting": "Thailand/16681/1984, Concentration 99.5 uM, Number of replicates 2.0, Standard deviation 0.0717454001083366 %", "value": 96.4, "unit": "%"}, {"measurement": "inhibition", "setting": "Thailand/16681/1984, Concentration 295.6 uM, Number of replicates 2.0, Standard deviation 0.16315483385791593 %", "value": 93.6, "unit": "%"}]}, {"compound": "CCCOc1ccc(NC(=O)C2CCN(c3ccc(C=O)cc3)CC2)cc1", "values": [{"measurement": "inhibition", "setting": "[1]", "value": 0.636, "unit": "%"}]}, {"compound": "O=Cc1ccc(N2CCC(C(=O)N3CCN(C(c4ccc(F)cc4)c4ccc(F)cc4)CC3)CC2)cc1", "values": [{"measurement": "inhibition", "setting": "[1]", "value": 1.35, "unit": "%"}]}, {"compound": "COc1cccc(Cn2ncc(C3CCNCC3)c2C)n1", "values": [{"measurement": "inhibition", "setting": "Thailand/16681/1984, Concentration 49.5 uM, Number of replicates 2.0, Standard deviation 0.6865140838852157 %", "value": -2.28, "unit": "%"}, {"measurement": "inhibition", "setting": "Thailand/16681/1984, Concentration 99.01 uM, Number of replicates 2.0, Standard deviation 1.8857815426916016 %", "value": -0.708, "unit": "%"}, {"measurement": "inhibition", "setting": "Thailand/16681/1984, Concentration 198.0 uM, Number of replicates 2.0, Standard deviation 1.685903611817113 %", "value": -0.083, "unit": "%"}]}, {"compound": "O=Cc1ccc(N2CCC(C(=O)NCCCn3nccc3C3CC3)CC2)cc1", "values": [{"measurement": "inhibition", "setting": "[1]", "value": 15.6, "unit": "%"}]}, {"compound": "O=Cc1ccc(N2CCC(C(=O)Nc3cc(C(F)(F)F)ccn3)CC2)cc1", "values": [{"measurement": "inhibition", "setting": "[1]", "value": 10.8, "unit": "%"}]}, {"compound": "Cc1cc(CO)c2cccc(NC(=O)c3nc(-c4ccccc4)oc3C(F)(F)F)c2n1", "values": [{"measurement": "inhibition", "setting": "Thailand/16681/1984, Concentration 49.95 uM, Number of replicates 2.0, Standard deviation 3.021297847027803 %", "value": 28.1, "unit": "%"}, {"measurement": "inhibition", "setting": "Thailand/16681/1984, Concentration 99.9 uM, Number of replicates 2.0, Standard deviation 2.6625533133971393 %", "value": 43.6, "unit": "%"}]}, {"compound": "CNc1ccccc1C(=O)Nc1ccccc1Cc1cccc2c(CO)cc(C)nc12", "values": [{"measurement": "inhibition", "setting": "Thailand/16681/1984, Concentration 49.95 uM, Number of replicates 2.0, Standard deviation 0.9187611737377075 %", "value": -6.32, "unit": "%"}, {"measurement": "inhibition", "setting": "Thailand/16681/1984, Concentration 99.9 uM, Number of replicates 2.0, Standard deviation 0.9402243720481833 %", "value": -7.75, "unit": "%"}]}, {"compound": "Cc1cc(CO)c2cccc(C[C@H](NC(=O)c3nc(C4CCNCC4)oc3C)C(=O)O)c2n1", "values": [{"measurement": "inhibition", "setting": "Thailand/16681/1984, Concentration 49.95 uM, Number of replicates 2.0, Standard deviation 0.8080216779744858 %", "value": 2.79, "unit": "%"}, {"measurement": "inhibition", "setting": "Thailand/16681/1984, Concentration 99.9 uM, Number of replicates 2.0, Standard deviation 0.4573836691864076 %", "value": 10, "unit": "%"}]}, {"compound": "Cc1cc(CO)c2cccc(Cc3ccccc3NC(=O)c3nc(C4CCNCC4)oc3C)c2n1", "values": [{"measurement": "inhibition", "setting": "Thailand/16681/1984, Concentration 49.95 uM, Number of replicates 2.0, Standard deviation 1.1742415452444355 %", "value": 3.36, "unit": "%"}, {"measurement": "inhibition", "setting": "Thailand/16681/1984, Concentration 99.9 uM, Number of replicates 2.0, Standard deviation 2.967451033370285 %", "value": 69.9, "unit": "%"}]}]}
